As usually defined, the AC50 is the midpoint of the concentration-response curve, whichever way the signal moves.

Outcome and AC50 data for 26 compounds are collected here from PubChem BioAssay (EPA / NIEHS).

Results filed as inconclusive are left out. Activity calls are given as the source filed them. Rule for the calls, unless noted: active = hit-call score of the fitted dose curve at least 0.9, where 1 is the maximum; inconclusive = response in the unintended direction; inactive = score below 0.9.

Test system in one assay: not listed separately
The assay can be described thus: Tanguay_ZF_120hpf_NC_legacy: (Legacy) Oregon State University Tanguay Lab 120 Hour Post-fertilization zebrafish Assay for Notochord and Tail Malformation (AID 2283656).
Conditions: not given
In short, it runs like this: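 Dechorionated Tropical 5D wild-type zebrafish embryos, one per well from 6 hpf, statically exposed to 120 hpf at 28C in 0.64% DMSO final. Notochord distortion scored present/absent by brightfield; dead embryos excluded.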
Consider `CCOP(=S)(OCC)Oc1nc(Cl)c(Cl)cc1Cl`, for which the call was inactive. For `O=c1[nH]c(=O)[nH]c(=O)[nH]1`, the call was inactive.

For the compound `Oc1cccc2cccnc12`, the outcome was inactive. The same measure, in the same setting: to `O=C(O)C(Cl)(Cl)Cl` belongs “inactive”.

For the compound `CC12CC1(C)C(=O)N(c1cc(Cl)cc(Cl)c1)C2=O` (stereo not given), the compound was classed as inactive.

For the compound `O=C(O)C(F)(F)C(F)(F)C(F)(F)C(F)(F)C(F)(F)C(F)(F)C(F)(F)C(F)(F)C(F)(F)C(F)(F)F`, the result was inactive. Still for that read-out and setting: to `CCCCCCCCc1ccc(O)cc1` belongs “inactive”; to `O=C(Nc1ccc2[nH]ccc2c1)c1cc2cc(F)ccc2n1Cc1cccc(F)c1`, “inactive”; to `COc1cc(-c2ccc(N)c(OC)c2)ccc1N`, “inactive”. For the compound `C=C(C)C(=O)[O][Sn]([CH2]CCC)([CH2]CCC)[CH2]CCC`, the compound was called inactive. Same read-out and setting: then `CCOP(=S)(OCC)SCSP(=S)(OCC)OCC`, with “inactive”; and `CC(=O)[O][Hg][c]1ccccc1`, with “inactive”; and `CN(C)N=O`, with “inactive”. The same measure, in the same setting: then `CC(C)(C)CC(C)(C)c1ccc(O)cc1`, with “inactive”; and `C=CC(=O)OCCCCCC(C)C`, with “inactive”; and `CCC(=O)C(CC(C)N(C)C)(c1ccccc1)c1ccccc1` (stereo not given), with “inactive”. On the same count and under the same terms, to `O=C1C2(Cl)C3(Cl)C4(Cl)C(Cl)(Cl)C5(Cl)C3(Cl)C1(Cl)C5(Cl)C24Cl` (stereo not given) belongs “inactive”.

Turning to `C[C@]12CCC(=O)C[C@@H]1CC[C@@H]1[C@@H]2CC[C@]2(C)[C@@H](O)CC[C@@H]12`, the compound was called inactive. Take `CC(C)(C)c1cc(O)ccc1O`: the call was inactive.

On to `ClC1(Cl)C2(Cl)C3(Cl)C4(Cl)C(Cl)(Cl)C5(Cl)C3(Cl)C1(Cl)C5(Cl)C24Cl` (stereo not given), for which the call was inactive. On the same count and under the same terms, then `NC(=O)O`, with “inactive”. On to `O=[N+]([O-])c1ccc(O)c([N+](=O)[O-])c1`, for which the result was inactive. On the same count and under the same terms, to `CCN1CCC2(CC1)COc1cc3c(cc12)N(C(=O)c1ccc(-c2ccc(-c4nnc(C)o4)cc2C)cc1)CC3` belongs “inactive”; to `ClCC(Cl)CCl`, “inactive”. With `O=C(O)C(F)(F)C(F)(F)C(F)(F)C(F)(F)C(F)(F)C(F)(F)F`, the call was inactive. With `Cc1ccccc1N`, the call was inactive.

Read-out in the next assay: solute carrier (SLC10A1), SLC10A1 (gene 6554)
Briefly: LTEA_HepaRG_SLC10A1: Life Technologies and Expression Analysis (LTEA) Assay for solute carrier (SLC10A1) using HepaRG (AID 2283657; active = hit-call score of the fitted dose curve at least 0.9, where 1 is the maximum; inactive = score below 0.9). The note with it: mRNA level, 48 h; actives raise or lower the signal. In short, it runs like this:
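HepaRG cells (single lot) exposed 48 h in serum-free induction medium, 8-point half-log series from 100 uM top in 0.5% DMSO, duplicate. SLC10A1 mRNA by qRT-PCR normalised to ACTB, GAPDH, POLR2A; bidirectional fit versus DMSO.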
On to `Oc1cccc2cccnc12`, for which the compound was classed as inactive.

In the case of `O=C(O)C(F)(F)C(F)(F)C(F)(F)C(F)(F)C(F)(F)C(F)(F)C(F)(F)C(F)(F)C(F)(F)C(F)(F)F`, the AC50 was 47.8 µM (active). Regarding `ClC1(Cl)C2(Cl)C3(Cl)C4(Cl)C(Cl)(Cl)C5(Cl)C3(Cl)C1(Cl)C5(Cl)C24Cl` (stereo not given), the AC50 is 1.22 µM (active). With `NC(=O)O`, the outcome was inactive.
